HIF-2a block: blocks HIF-2a reporter activity | 786-0 RCC cells HIF-2a reporter, luciferase luminescence, overnight | inhibition, % at 18.8 µM | actives 0.72% (n = 360,000) | AID 624352;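 active = inhibition of the luminescence signal of 40% or more relative to plate controls, in a single-dose primary screen at 18.75 µM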
CF NFkB block: cystic fibrosis NF-kB activation inhibition; inhibition, % at 5 µM; actives 0.86% (n = 360,000); KKLEB NF-kB-GFP reporter, PAF-induced, GFP fluorescence overnight;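 active = at least 50% inhibition at 5 µM, scaled per plate between neutral and stimulator controls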;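 also: PAF is a Pseudomonas aeruginosa culture filtrate used as stimulus; plate controls were PAF-stimulated DMSO wells for no effect and unstimulated DMSO wells for full effect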
PAX8 reporter: PAX8 transcriptional activity inhibition; RMG-I TPO-luciferase reporter, SteadyGlo, 24 h; inhibition, % at 12.6 µM; actives 1.2% (n = 360,000);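 active = mean replicate inhibition at least 60% with every replicate also reaching 60%; inconclusive = only one of the two criteria is met; inactive = mean below 60% and not all replicates reaching 60%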;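 also: luciferase light reporting Pax8 driven TPO promoter activity; plate controls were median of neutral control wells for no effect and mitoxantrone controls for full effect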
KKLEB cytotox: CF airway cell cytotoxicity counter-screen. KKLEB CF airway cells viability, ATPlite luminescence, overnight; stronger effect = lower value; cells stimulated with P. aeruginosa culture filtrate. activity change (cytotoxicity), % at 5 µM. AID 602141. actives 0.36% (n = 360,000);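 active = corrected activity change at or below -50% at 5 µM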
EWS-Fli inh: EWS/Fli transcriptional activity inhibition; AID 651661; A673 NR0B1-luciferase reporter, viability-normalised; actives 0.67% (n = 350,000); inhibition, % at 12.6 µM;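 active = mean inhibition of at least 50% after viability correction, with every replicate also passing that limit; inconclusive = mean reaches 50% but only one of two replicates passes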;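 also: firefly luciferase signal divided by Alamar Blue viability fluorescence both relative to DMSO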
An asterisk follows results filed as active; ? = inconclusive; . = not tested or not shown. Sampled rows, rich in hits. Any-hit rate of the full collection: about 2.1%.

SMILES	HIF-2a block	CF NFkB block	PAX8 reporter	KKLEB cytotox	EWS-Fli inh
C[C@H](CO)N1C[C@H](C)[C@@H](CN(C)S(=O)(=O)c2ccc(F)cc2)OCCCC[C@H](C)Oc2ccc(NS(=O)(=O)c3ccc(Cl)cc3)cc2C1=O	.	.	90*	.	-12
C[C@@H]1CCCCO[C@@H](CN(C)Cc2ccccc2)[C@@H](C)CN([C@@H](C)CO)C(=O)c2cc(NC(=O)Nc3ccc(C(F)(F)F)cc3)ccc2O1	.	.	52	.	-16
CC(=NNC(=S)Nc1ccccc1Cl)c1ccccn1	-200	-1	71*	8	14
CC1=Nn2c(nnc2-c2ccccc2Cl)SC1	7	-10	.	-6	.
C[C@@H]1CN([C@H](C)CO)C(=O)c2cc(NC(=O)CCCCCC(=O)Nc3ccccc3N)ccc2O[C@@H]1CN(C)S(C)(=O)=O	.	.	.	.	-8
CN(C)c1ccc(NC2=C(Cl)C(=O)c3ccccc3C2=O)cc1	96*	80*	34	-82*	36
C[C@H](CO)N1C[C@H](C)[C@H](CN(C)Cc2ccc(Cl)c(Cl)c2)Oc2c(NS(=O)(=O)c3ccc(Cl)cc3)cccc2C1=O	.	.	83*	.	12
C[C@@H]1CN([C@@H](C)CO)S(=O)(=O)c2ccc(C#Cc3ccccn3)cc2O[C@@H]1CN(C)C(=O)C1CC1	.	.	.	.	-5
CCCCCCCCN1C(=O)[C@H](CC(=O)N2CCN(C(=O)c3ccco3)CC2)C[C@@]2(C(=O)OCC)CCCC=C12	-4	.	87*	.	13
CCC(=O)OCCNc1cc(SCCC(=O)OC)c2nonc2c1[N+](=O)[O-]	17	13	-3	2	.
Cn1c(=O)c2cc(S(=O)(=O)Nc3cc(C(=O)O)cc(C(=O)O)c3)ccc2n(C)c1=O	13	3	13	4	15
C[C@H](CO)N1C[C@H](C)[C@@H](CN(C)Cc2ccc(Oc3ccccc3)cc2)Oc2ccc(NC(=O)Nc3ccc(C(F)(F)F)cc3)cc2C1=O	.	.	.	.	-1
CO[C@H]1CN(C)C(=O)c2cc(NC(=O)c3cnccn3)ccc2OC[C@H](C)N(C(C)=O)C[C@H]1C	.	.	-1	.	1
C[C@@H]1CN([C@H](C)CO)C(=O)c2cc(NC(=O)Nc3ccccc3)ccc2O[C@@H](C)CCCCO[C@H]1CN(C)S(=O)(=O)c1ccc(Cl)cc1	.	.	70*	.	-22
O=C(N[C@@H]1CC[C@@H](CC(=O)N2CCCCC2)O[C@@H]1CO)c1cccc(F)c1	.	.	-7	.	2
C[C@H](CO)N1C[C@H](C)[C@@H](CN(C)Cc2ccc(-c3ccccc3)cc2)Oc2cc(C#C[C@@H](C)O)ccc2S1(=O)=O	.	.	74*	.	-2
COc1ccccc1CNC(=O)C[C@H]1CC[C@@H](NC(=O)CN(C)C)[C@H](CO)O1	.	.	5	.	-3
CCOC(=O)c1sc(NC(=O)Nc2cccc(Cl)c2)cc1C	-303	60*	-38	-64*	-95
C[C@@H]1CN([C@H](C)CO)C(=O)c2cc(NC(=O)Nc3ccc(C(F)(F)F)cc3)ccc2O[C@@H](C)CCCCO[C@H]1CN(C)Cc1ccc(Cl)c(Cl)c1	.	.	91*	.	1
Cc1cc(C(=O)NNS(=O)(=O)c2cc(C(=O)O)ccc2Cl)c(C)n1-c1ccccc1	64*	9	29	-14	34
CCC(=O)N1C[C@@H]2[C@H](c3ccccc31)[C@@H](CO)N2Cc1ccccc1Cl	.	.	15	.	3
Cc1ccc(N(C)S(=O)(=O)c2cccc(C(=O)OCC(=O)c3c(N)n(C)c(=O)n(C)c3=O)c2)cc1	16	-5	0	-18	-3
O=C(O)c1ccc(/C=C(\c2nc3ccccc3[nH]2)c2nc3ccccc3s2)cc1	-49	7	1	-2	-29
CC(C)c1ccc(/C=C/C(=O)N2CCc3ccccc3C2)cc1	-136	4	67*	9	3
CCOc1ccc(-n2nc3ccc(N)cc3n2)cc1	36	1	-28	-20	46
COc1cc(NC(=O)COC(=O)CNC(=O)C23CC4CC(CC(C4)C2)C3)cc(OC)c1	12	3	4	0	-4

Screening results: PubChem, several laboratories
